Structures are written as SMILES. A number with no mark means an inactive call.

The nature of this test: yeast growth modulation, basal conditions, primary screen, YJM789 clinical isolate, OD600, 24 h (AID 1089).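 Note: growth of clinical yeast isolate S. cerevisiae YJM 789 seeded 1000 cells per well; test concentration not given here.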 As to conditions: S. cerevisiae YJM789 growth, higher = more signal, called active from +8 up or from −8 down.
Take `CCN1C(=O)[C@H]2[C@H]3[C@H](O)[C@H](O)CC(=NOCC(C)C)[C@@H]3CC[C@H]2C1=O`: the z-score is -0.132.

For the compound `CC(C)=NO[C@H](C)c1cn([C@H](CO)Cc2ccccc2)nn1`, the z-score is -0.43.

As to `CCCNC(=O)OC[C@H]1O[C@H](c2ccccc2)C=C[C@@H]1Oc1ccc(OC)cc1`, the z-score was -0.325.

Regarding `C[C@@H]1CC[C@H]2C(=O)O[C@@H](Cc3ccccc3)CN2[C@H]1c1ccc(Br)cc1`, the z-score is 0.004.

For the compound `COc1ccc(O[C@H]2C=C[C@@H](c3ccccc3)O[C@@H]2CON=C(C)CCC(=O)OC[C@H]2O[C@H](c3ccccc3)C=C[C@@H]2Oc2ccc(OC)cc2)cc1`, the z-score is 0.76.

Take `O=C1[C@H]2[C@H]3[C@H](O)[C@H](O)CC(=NOCc4ccccc4)[C@@H]3CC[C@H]2C(=O)N1Cc1ccc2c(c1)OCO2`: the z-score is -0.559.

Turning to `COC(=O)CC=C[C@@H](C)[C@@H](C=NO[C@@H]1O[C@H](COC(C)=O)[C@@H](OC(C)=O)[C@H](OC(C)=O)[C@H]1OC(C)=O)OC`, the z-score was 0.492.

Regarding `COc1cccc([C@H]2Oc3ccc(OC)cc3C(=NOC[C@@H](O)[C@H]3O[C@@H]4OC(C)(C)O[C@@H]4[C@H]3O)[C@@H]2O)c1`, the z-score is -0.797.

With `O=C1C[C@@H](O)[C@@H](O)[C@@H]2[C@@H]3C(=O)N(Cc4ccccc4)C(=O)[C@@H]3CC[C@@H]12`, the z-score was -0.365.

For the compound `CO[C@H]1COC(=O)CC=C[C@@H](C)[C@H](OC)COC(=O)CCC[C@@H]1C`, the z-score was -1.47.

With `CCN1C(=O)[C@H]2[C@H]3[C@H](O)[C@H](O)CC(=NNC(=O)OCc4ccc(OC)cc4)[C@@H]3CC[C@H]2C1=O`, the z-score is -1.31.
